Records with an inconclusive call do not appear. Activity calls are given as the source filed them. The call rests on the fitted dose curve; in most records, active means well fitted curve in the direction sought with a large enough effect; inconclusive means small, poorly fitted or top-dose-only effect, or another doubt; inactive means no such curve, though single readings can be large; an effect the other way counts as inactive or inconclusive.
Legend:
[1] = qHTS of pediatric cancer cell lines to identify multiple opportunities for drug repurposing: Primary screen for BT-12 cells (AID 1347101); further: nearly all actives have a fitted effect of over 25% in size; further: potency means the concentration at half of the fitted maximal effect
Summary of the method: (§1)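 Cells (500-1,000/well) rested 5 h, then received compounds for 48 h; metabolically active cells were measured by CellTiter-Glo luminescence. Final concentrations spanned up to 46 µM (MIPE, 11-point) or 0.59 nM-46 µM (NPC, 8-point) in primary screens, 11-point in follow-ups.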

[2] = qHTS of pediatric cancer cell lines to identify multiple opportunities for drug repurposing: Primary screen for Rh18 cells (AID 1347102); further: nearly all actives have a fitted effect of over 65% in size; further: potency means the concentration at half of the fitted maximal effect
Summary of the method: (§2)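 Viability after 48 h compound treatment at 37C, 500-1,000 cells/well, read as ATP luminescence with CellTiter-Glo. Primary screens used 11-point (MIPE, 0.78 nM-46 µM) or 8-point (NPC, 0.59 nM-46 µM) final concentrations; follow-up screens used 11-point dilutions.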

[3] = qHTS of pediatric cancer cell lines to identify multiple opportunities for drug repurposing: Primary screen for RD cells (AID 1347104); further: nearly all actives have a fitted effect of over 55% in size; further: potency means the concentration at half of the fitted maximal effect
Summary of the method: (§3)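 Cells seeded at 500-1,000 cells/well in growth media, rested 5 hours at 37 degrees C, 5% CO2, then dosed; MIPE compounds at 11-point (from 0.78 nM) and NPC at 8-point (from 0.59 nM) final concentrations. Viability by CellTiter-Glo luminescence after 48 hours.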

[4] = qHTS of pediatric cancer cell lines to identify multiple opportunities for drug repurposing: Primary screen for Rh30 cells (AID 1347107); further: nearly all actives have a fitted effect of over 75% in size; further: potency means the concentration at half of the fitted maximal effect
Summary of the method: as §2

[5] = qHTS of pediatric cancer cell lines to identify multiple opportunities for drug repurposing: Primary screen for Rh41 cells (AID 1347108); further: nearly all actives have a fitted effect of over 70% in size; further: potency means the concentration at half of the fitted maximal effect
Summary of the method: as §3

[6] = qHTS of pediatric cancer cell lines to identify multiple opportunities for drug repurposing: Primary screen for MG 63 (6-TG R) cells (AID 1347105); further: nearly all actives have a fitted effect of over 50% in size; further: potency means the concentration at half of the fitted maximal effect
Summary of the method: as §3

[7] = qHTS of pediatric cancer cell lines to identify multiple opportunities for drug repurposing: Primary screen for control Hh wild type fibroblast cells (AID 1347106);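 further: series mostly up to about 46 µM; a drop in luminescence marks cytotoxicity and a rise apparent proliferation; nearly all actives have a fitted effect of over 55% in size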
Summary of the method: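 Cells (500-1,000/well) in growth media were settled 5 h at 37 degrees C, then given compounds for 48 h. Viability was read as CellTiter-Glo luminescence. Primary runs used MIPE at 11 points (0.78 nM-46 µM) and NPC at 8 points (0.59 nM-46 µM); follow-ups used 11 points.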

[8] = qHTS of pediatric cancer cell lines to identify multiple opportunities for drug repurposing: Primary screen for OHS-50 cells (AID 1347103); further: nearly all actives have a fitted effect of over 40% in size; further: potency means the concentration at half of the fitted maximal effect
Summary of the method: as §1

[9] = qHTS of pediatric cancer cell lines to identify multiple opportunities for drug repurposing: Confirmatory screen for LAN-5 cells (AID 1347113); further: nearly all actives have a fitted effect of over 65% in size; further: potency means the concentration at half of the fitted maximal effect
Summary of the method: as §2

[10] = qHTS of pediatric cancer cell lines to identify multiple opportunities for drug repurposing: Confirmatory screen for BT-37 cells (AID 1347117); further: nearly all actives have a fitted effect of over 55% in size; further: potency means the concentration at half of the fitted maximal effect
Summary of the method: as §2

[11] = qHTS of pediatric cancer cell lines to identify multiple opportunities for drug repurposing: Confirmatory screen for NB1643 cells (AID 1347109); further: nearly all actives have a fitted effect of over 45% in size
Summary of the method: as §2

[12] = qHTS of pediatric cancer cell lines to identify multiple opportunities for drug repurposing: Confirmatory screen for NB-EBc1 cells (AID 1347115); further: nearly all actives have a fitted effect of over 45% in size
Summary of the method: as §2

[13] = qHTS of pediatric cancer cell lines to identify multiple opportunities for drug repurposing: Confirmatory screen for MG 63 (6-TG R) cells (AID 1347119); further: nearly all actives have a fitted effect of over 55% in size; further: potency means the concentration at half of the fitted maximal effect
Summary of the method: as §2

[14] = qHTS of pediatric cancer cell lines to identify multiple opportunities for drug repurposing: Confirmatory screen for A673 cells (AID 1347110); further: nearly all actives have a fitted effect of over 65% in size; further: potency means the concentration at half of the fitted maximal effect
Summary of the method: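 Forty-eight-hour viability assay. Follow-up compounds ran at 11-point dilutions; positive control bortezomib at 2.3 uM final, neutral control DMSO.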

[15] = qHTS of pediatric cancer cell lines to identify multiple opportunities for drug repurposing: Confirmatory screen for BT-12 cells (AID 1347112); further: nearly all actives have a fitted effect of over 55% in size
Summary of the method: as §2

[16] = qHTS of pediatric cancer cell lines to identify multiple opportunities for drug repurposing: Confirmatory screen for SK-N-MC cells (AID 1347111);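 further: potency means the concentration at half of the fitted maximal effect; cells exposed to compound for 48 h before the readout; nearly all actives have a fitted effect of over 70% in size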
Summary of the method: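 SK-N-MC cells at 500-1,000 cells/well in growth media were pre-incubated 5 h, then exposed to compounds at 11-point dilutions for 48 h at 37 degrees C, 5% CO2. Viability was read as CellTiter-Glo luminescence.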

[17] = qHTS of pediatric cancer cell lines to identify multiple opportunities for drug repurposing: Confirmatory screen for DAOY cells (AID 1347114); further: nearly all actives have a fitted effect of over 65% in size
Summary of the method: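 Viability measured as metabolically active cells via CellTiter-Glo luminescence following 48 hours of compound exposure, 11-point dilutions in confirmatory testing. 500-1,000 cells/well plated 5 hours before dosing; controls were DMSO and 2.3 µM bortezomib.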

[18] = qHTS of pediatric cancer cell lines to identify multiple opportunities for drug repurposing: Confirmatory screen for TC32 cells (AID 1347118); further: nearly all actives have a fitted effect of over 65% in size; further: potency means the concentration at half of the fitted maximal effect
Summary of the method: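 Luminescent ATP read-out (CellTiter-Glo) of metabolically active TC32 cells after 48 h exposure. Concentration-response curves came from 11-point (MIPE, 0.78 nM–46 µM) or 8-point (NPC, 0.59 nM–46 µM) primary titrations; follow-up used 11 points.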

[19] = qHTS of pediatric cancer cell lines to identify multiple opportunities for drug repurposing: Confirmatory screen for control Hh wild type fibroblast cells (AID 1347121); further: nearly all actives have a fitted effect of over 70% in size
Summary of the method: as §2

Measured: Potency

CN(C)CCOc1ccc(-c2nc(-c3ccc4c(c3)CCC4=NO)c(-c3ccncc3)[nH]2)cc1
active: [1] 27.3 µM | [2] 23.5 µM | [3] 18.7 µM | [4] 18.7 µM | [5] 23.5 µM

N#Cc1ccc(Oc2ccc3c(c2)COB3O)cc1
inactive: [2] | [3] | [6] | [7] | [4] | [5]

CC(C)C[C@H](NC(=O)c1cc2ccccc2s1)C(=O)N1CCN(C(=O)[C@H](CO)NS(=O)(=O)c2ccc(Cl)cc2Cl)CC1
inactive: [7]
active: [1] 0.001 µM | [8] 21.7 µM | [9] 23.3 µM | [10] 13.1 µM

CCOC(=O)[C@H]1O[C@H]1C(=O)N[C@@H](CC(C)C)C(=O)NCCC(C)C
inactive: [1] | [8] | [6] | [7]

Cc1c(C(=O)Nc2ccc(N3C[C@@H](C)O[C@@H](C)C3)nc2)cccc1-c1ccc(OC(F)(F)F)cc1
active: [1] 13.7 µM | [8] 19.3 µM | [6] 23.5 µM | [13] 10.4 µM
inactive: [7] | [11] | [9] | [12]

CNc1nc(Nc2ccc(C(=O)N3CCOCC3)cc2OC)ncc1Cl
inactive: [1] | [3] | [7] | [5]

CN1CCC(COc2cnc(-c3cccc(Cn4nc(-c5cccc(C#N)c5)ccc4=O)c3)nc2)CC1
inactive: [1] | [2] | [4]
active: [3] 4.69 µM | [6] 0.743 µM | [5] 3.72 µM

COc1cc([C@H]2Oc3cc([C@H]4Oc5cc(O)cc(O)c5C(=O)[C@H]4O)ccc3O[C@H]2CO)ccc1O
inactive: [2] | [8] | [7]

CCOc1ccccc1N=Nc1c(C)[nH]n(-c2nc(-c3ccccc3)cs2)c1=O
inactive: [1] | [2] | [7]

C=CCc1cccc(C=NNC(=O)CN2CCN(Cc3ccccc3)CC2)c1O
inactive: [7]
active: [1] 24.3 µM | [8] 7.69 µM | [3] 16.6 µM | [6] 18.7 µM | [5] 18.7 µM

OC1CCC(Nc2ncc3nc(Nc4c(F)cc(F)cc4F)n([C@@H]4CCOC4)c3n2)CC1 (some centres undefined)
inactive: [1] | [2] | [6] | [7] | [5]

CCCCC[C@H](O)C=C[C@H]1[C@H](O)CC(=O)[C@H]1CC=CCCCC(=O)O
inactive: [2] | [8] | [3] | [6] | [7] | [4] | [5]

C[C@H](c1ccc(F)cc1CCCC(=O)O)N(c1cc(F)ccc1F)S(=O)(=O)c1ccc(Cl)cc1
inactive: [1] | [2] | [7] | [14] | [15] | [9] | [12] | [10] | [13]
active: [4] 14.8 µM

O=C(O)c1ccc(O)c2ncc(N3CCOCC3)cc12
active: [8] 24.3 µM | [5] 18.7 µM
inactive: [2]

CN1CC(=O)NC1=NC(=O)Nc1cccc(Cl)c1
inactive: [2] | [3] | [6] | [7]

CN(C(Cc1ccc(OS(=O)(=O)c2cccc3cnccc23)cc1)C(=O)N1CCN(c2ccccc2)CC1)S(=O)(=O)c1cccc2cnccc12 (centres undefined)
inactive: [4] | [14] | [17] | [19]
active: [8] 13.7 µM | [6] 14.8 µM | [16] 2.93 µM | [18] 3.69 µM

Cc1ccccc1-n1c(Cn2nc(-c3cccc(O)c3)c3c(N)ncnc32)nc2cccc(C)c2c1=O
inactive: [7] | [4] | [11] | [9] | [18] | [19]
active: [8] 0.0385 µM | [3] 0.118 µM | [5] 3.72 µM | [14] 7.37 µM

CC(C)c1onc(-c2c(Cl)cccc2Cl)c1COc1ccc(C=Cc2cccc(C(=O)O)c2)c(Cl)c1
active: [8] 30.6 µM
inactive: [7]

O=[N+]([O-])c1ccc(Nc2ccccc2-c2ccccc2)c2nonc12
inactive: [2] | [7]

COc1ccc(-c2nc3ccc(C4=NNC(=O)CC4C)cc3[nH]2)cc1 (centres undefined)
inactive: [6] | [7] | [4]

O=C1CN2Cc3c(ccc(Cl)c3Cl)N=C2N1
active: [8] 21.7 µM
inactive: [6] | [7]

C[C@@H]1CCO[C@H]2Cn3cc(C(=O)NCc4ccc(F)cc4F)c(=O)c(O)c3C(=O)N12
inactive: [3] | [6] | [7]

Oc1ccc(C=Cc2cc(O)cc(O)c2)cc1
inactive: [2] | [6] | [7] | [4] | [5]

CNC(=O)c1c(-c2ccc(F)cc2)oc2cc(N(CCO)S(C)(=O)=O)c(C3CC3)cc12
inactive: [4]
active: [8] 27.3 µM | [3] 29.6 µM | [5] 18.7 µM

From PubChem BioAssay (NCATS)
